From PubChem BioAssay (NCI) come the findings set out here.

SMILES strings stand for the structures. This is part of a sample that, as a whole, favours compounds with a hit. Of some 79,000 tested, about 15% had one in any assay. Unmarked numbers belong to inactive results. The source made the active and inactive calls. No stated cut-off is given here; in the data, active means growth inhibition above about 70%; inactive means the rest.

Assay [1] can be described thus: NCI Yeast Anticancer Drug Screen. Data for the rad50 strain (AID 155).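 Further: 0% = growth of vehicle-only cultures of the same strain.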 The note with it: S. cerevisiae rad50 strain growth inhibition; at 50.0 µM; active compounds read high. The gist of the method: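 Yeast carrying a defined DNA repair defect were exposed to test compounds, and growth was compared with vehicle-treated controls to give percent inhibition.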
Assay [2] can be described thus: NCI Yeast Anticancer Drug Screen. Data for the mec2-1 strain (AID 157). The note with it: S. cerevisiae mec2-1 strain, at 50.0 µM, active compounds read high. In short, it runs like this:
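Yeast mec2-1 mutant treated with compound. Readout: growth inhibition vs vehicle controls.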

Assay [3] is described as follows: NCI Yeast Anticancer Drug Screen. Data for the sgs1 mgt1 strain (AID 161).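 Further: 0% = growth of cultures given vehicle only.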 The note with it: S. cerevisiae sgs1 mgt1 strain, at 50.0 µM, active compounds read high. The gist of the method:
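Inhibition of yeast growth, normalised to vehicle-treated controls, is reported for a strain bearing genetic alterations in DNA damage repair.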

A short description of assay [4]: NCI Yeast Anticancer Drug Screen. Data for the cln2 rad14 strain (AID 165).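 Further: 0% = growth equal to vehicle treated cultures.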 The note with it: S. cerevisiae cln2 rad14 strain, at 50.0 µM, active compounds read high. The gist of the method:
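cln2 rad14 yeast strain; compound exposure; growth inhibition read vs vehicle controls.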

A short description of assay [5]: NCI Yeast Anticancer Drug Screen. Data for the bub3 strain (AID 167). The note with it: S. cerevisiae bub3 mutant strain, at 50.0 µM, active compounds read high. In short, it runs like this: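 Compounds were applied to a genetically altered yeast strain carrying a cell-cycle control defect. Growth inhibition was scored against vehicle-treated controls.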
A short description of assay [6]: NCI Yeast Anticancer Drug Screen. Data for the mlh1 rad18 strain (AID 175). The note with it: S. cerevisiae mlh1 rad18 strain growth inhibition; at 50.0 µM; active compounds read high. The gist of the method: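 Yeast w/ defined DNA-repair lesions; compound exposure; growth vs vehicle controls → % inhibition.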

Take `CC(=O)OCC(=O)O[C@@H]1[C@H]2[C@@H](OC(=O)c3ccccc3)[C@@H](C)C[C@]2(O)[C@H](OC(C)=O)[C@@]2(C)C(OC(C)=O)[C@]1(OC(C)=O)C[C@H]1C(=O)C(C)(C)C[C@@H]12` (stereo partly specified): the growth inhibition in assay [1] was -39.6%; in assay [2] it was -33%; in assay [3] it was -36.5%; in assay [4], -28.9%; in assay [5] it was -41.5%; in assay [6], -61%.
`CC[N+](CC)(CC)Cc1cc2ccccc2n1C(=O)OC`: the growth inhibition in assay [1] is -9.25%; in assay [2] it was -24.4%; in assay [3] it was -25.8%; in assay [4], -1.4%; in assay [5] it was -12.2%; in assay [6], -28.9%.
Take `CCCC1OCCO1`: the growth inhibition in assay [1] is -15.3%; in assay [2] it was -0.95%; in assay [3], -6.85%; in assay [4], -4.5%; in assay [5] it was 5.15%; in assay [6], -3.9%.
For `C=C1C(C2(C)C=CC(=O)OC3(C)COC(=O)CC32)C(OC=O)C(OC(=O)C(O)C(C)CC)C2(C)C(c3ccoc3)CC(OC(C)=O)C12O` (stereo unspecified), the growth inhibition in assay [1] is 7.9%; in assay [2], -5.2%; in assay [3], -4.65%; in assay [4], -0.45%; in assay [5], 16.3%; in assay [6] it was -21.4%.
With `C(=N\N=C\c1ccccn1)/c1ccccn1`, the growth inhibition was 9.65% in assay [1]; -6.95% in assay [2]; 5.5% in assay [3]; 4.8% in assay [4]; -3.7% in assay [5]; 26.2% in assay [6].
For the compound `CCOC(=O)C(Cc1ccccc1Cl)(NC(C)=O)C(=O)OCC`, the growth inhibition in assay [1] is 2.1%; in assay [2], -7.95%; in assay [3] it was -0.35%; in assay [4], -10.2%; in assay [5], 11.8%; in assay [6] it was -20.1%.
As for `CC(=O)Oc1ccc(C2c3cc(OC(C)=O)c(OC(C)=O)cc3CC3C(=O)OCC32)cc1OC(C)=O` (stereo unspecified), the growth inhibition is 2.45% in assay [1]; -4.85% in assay [2]; 2.6% in assay [3]; -36.3% in assay [4]; 12.3% in assay [5]; 1.1% in assay [6].
On to `COc1ccccc1NC(=O)C(=O)C(c1cnc2ccc([N+](=O)[O-])cc2n1)[N+](=O)[O-]` (stereo unspecified), for which the growth inhibition in assay [1] is 16.2%; in assay [2] it was -3.4%; in assay [3], 6.3%; in assay [4] it was 18.5%; in assay [5], 7.6%; in assay [6], -0.2%.
Regarding `N#CCCN1CCCSC1=S`, the growth inhibition in assay [1] is 6.15%; in assay [2], 17.1%; in assay [3], 4.2%; in assay [4], 4.05%; in assay [5], -3.1%; in assay [6], 1.7%.
Consider `CCc1c([N+](=O)[O-])cc(C(C)(C)C)c(OC)c1[N+](=O)[O-]`, for which the growth inhibition is -9.05% in assay [1]; -9.75% in assay [2]; 0.6% in assay [3]; -17.6% in assay [4]; 20.2% in assay [5]; -31.6% in assay [6].
Turning to `CC(/C=N/Nc1ccccc1)=N\N=c1/scc(-c2ccc(Cl)cc2)n1-c1ccc(Cl)cc1`, the growth inhibition in assay [1] was 22.4%; in assay [2] it was 4.65%; in assay [3] it was 13.9%; in assay [4] it was -0.2%; in assay [5], 11.1%; in assay [6], 27.9%.
Regarding `C[N+]1(C)C2Cc3ccccc3C1Cc1ccccc12`, the growth inhibition was -1.7% in assay [1]; -11.6% in assay [2]; 11.4% in assay [3]; 10.4% in assay [4]; 3.75% in assay [5]; -57% in assay [6].
Consider `C[N+]1(C)CCC(O)C(c2ccccc2)C1` (stereo unspecified), for which the growth inhibition in assay [1] was -8.9%; in assay [2] it was -0.45%; in assay [3], -3.5%; in assay [4], -22.5%; in assay [5], -8.1%; in assay [6] it was -0.7%.
For `CC(=O)OC1=NCC(OC(C)=O)=NC1`, the growth inhibition in assay [1] was 5.2%; in assay [2], 13.9%; in assay [3] it was 2.25%; in assay [4] it was -16.9%; in assay [5], 2.65%; in assay [6], 6.5%.
For the compound `C=C(C(N)=O)c1ccc([N+](=O)[O-])o1`, the growth inhibition is 52.4% in assay [1]; 44.7% in assay [2]; 62.4% in assay [3]; 30% in assay [4]; 19.8% in assay [5]; 90% (active) in assay [6].
On to `CC(=O)Nc1ccc2c(c1)Cc1cccc(O)c1-2`, for which the growth inhibition is 0.65% in assay [1]; -7.15% in assay [2]; 15.9% in assay [3]; -29.9% in assay [4]; 1.75% in assay [5]; 10.1% in assay [6].
In the case of `Cc1ccccc1Nc1n[nH]c(=O)n1-c1ccccc1C`, the growth inhibition is 4.05% in assay [1]; 6.65% in assay [2]; 1.75% in assay [3]; -12.5% in assay [4]; 1.15% in assay [5]; 2.9% in assay [6].
On to `CCOC(=O)C(/C=C/C(C)C)(CC)C(=O)OCC`, for which the growth inhibition in assay [1] was -8.75%; in assay [2], 11.2%; in assay [3] it was 8.2%; in assay [4], 44.8%; in assay [5] it was -6.95%; in assay [6], 24.4%.
Take `CCOC(=O)/C(=C/O)NC(=O)c1ccccc1`: the growth inhibition in assay [1] is -10.4%; in assay [2], 18.8%; in assay [3], -5.5%; in assay [4] it was -18.9%; in assay [5], -9.95%; in assay [6], 19.4%.
For `ClC/C=C/COC1CCCCO1` (stereo unspecified), the growth inhibition in assay [1] is 6.8%; in assay [2], -8.55%; in assay [3], -8.5%; in assay [4], -13.8%; in assay [5] it was -7.6%; in assay [6] it was -8.9%.
Regarding `CN(C(=O)c1ccc(Cl)cc1)C(=S)N1CCN(c2ccccn2)CC1`, the growth inhibition in assay [1] was -66%; in assay [2], -33.8%; in assay [3], -36.6%; in assay [4], -3.7%; in assay [5], -13.9%; in assay [6], -43.5%.
